Bioassay records (PubChem BioAssay)
JMJD2C inh = blocks human GASC-1 demethylase activity; GST-JMJD2C(1-420) H3K9me3 demethylation, DELFIA europium; AID 2099; Q9H3R0; actives 0.069% (n = 330,000); inhibition, % at 2.35 µM;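 active = more than half of a compound's replicate wells show inhibition beyond 50%, single wells judged on their own value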;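 also: signal counts dimethyl H3K9 product captured on neutravidin plate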
Target sequence (Q9H3R0 1-420 limits assumed): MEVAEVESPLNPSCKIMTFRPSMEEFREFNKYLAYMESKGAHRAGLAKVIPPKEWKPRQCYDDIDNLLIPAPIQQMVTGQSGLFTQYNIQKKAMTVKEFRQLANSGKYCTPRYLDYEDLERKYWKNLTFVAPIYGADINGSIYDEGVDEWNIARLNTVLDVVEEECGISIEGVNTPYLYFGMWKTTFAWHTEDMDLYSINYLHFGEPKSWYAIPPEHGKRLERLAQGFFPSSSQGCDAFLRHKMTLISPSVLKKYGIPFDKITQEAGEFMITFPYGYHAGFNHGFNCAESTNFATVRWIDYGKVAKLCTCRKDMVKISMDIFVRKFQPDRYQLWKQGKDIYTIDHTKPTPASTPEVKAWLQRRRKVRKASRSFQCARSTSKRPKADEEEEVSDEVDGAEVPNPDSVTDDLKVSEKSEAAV
PfM18AAP inh = blocks P. falciparum M18 aspartyl aminopeptidase; recombinant PfM18AAP, H-Glu-NHMec fluorogenic cleavage; inhibition, % at 7.35 µM; actives 1.2% (n = 290,000); AID 1822;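 active = inhibition above the campaign mean inhibition over all tested compounds plus 3 SD, cut at about 28% in these data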
Exocytosis inh = lytic granule exocytosis inhibition; actives 0.66% (n = 360,000); TALL-104 LAMP-1 surface exposure, flow cytometry; cells stimulated with thapsigargin and PMA; inhibition, % at 10 µM;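 active = inhibition above about 55%, limit read from the data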
SMARCA2 act = increases SMARCA2 function in MMTV reporter cells; AID 652017; activation, % at 9.1 µM; MG213 cells, MMTV-luciferase reporter, dexamethasone, overnight; actives 1% (n = 370,000); in the data active = activation above about 7.8%
beta cell repl = inducers of beta-cell replication in MIN6 cells; AID 2380; actives 0.29% (n = 330,000); MIN6 cells proliferation, ATPlite luminescence, 48 h; cells starved in 0.2% serum; 100% = growth in 10% serum; proliferation, % at 10 µM;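 active = compounds whose signal lies at least 3.5 SD above the mean of all wells on their plate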
ALR H2O2 inh = human ALR oxidase inhibition via reduced H2O2; P55789; purified ALR, DTT oxidation, H2O2 HRP-luminol luminescence; inhibition, % (concentration not given with the values); actives 3.8% (n = 290,000); AID 485317;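 active = mean replicate inhibition above about 79%, with every replicate also reaching it, limit read from the data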
Target sequence (P55789 whole entry, looked up): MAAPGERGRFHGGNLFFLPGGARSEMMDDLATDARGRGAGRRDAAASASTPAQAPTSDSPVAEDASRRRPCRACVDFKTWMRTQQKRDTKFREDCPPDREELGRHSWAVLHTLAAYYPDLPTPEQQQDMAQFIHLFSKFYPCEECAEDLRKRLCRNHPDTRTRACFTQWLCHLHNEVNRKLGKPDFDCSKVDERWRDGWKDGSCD
Of the large screens only hits and unclear results are named; the others gave an inactive call. This is a sample that favours compounds with a hit; in the whole collection about 5.4% have one here.

CCOC(=O)C1=C(O)c2ccccc2C(=O)/C1=C\c1ccc(CC)cc1	Exocytosis inh 101.5 (no result: SMARCA2 act, beta cell repl)
Cc1ccc(S(=O)(=O)Nc2c(C(=O)O)[nH]c3ccccc23)c(C)c1	ALR H2O2 inh 98
CCC(C)NC(=O)CN1C(=O)c2cccc3cccc1c23 (configuration not stated)	none
Cc1cc2oc(=O)cc(CN(C)Cc3ccccc3F)c2cc1Cl	none
O=C(CSc1cccc2cccnc12)N/N=C/c1ccncc1	none
CC1CCc2c(sc3nc(CSc4nnnn4C)[nH]c(=O)c23)C1 (configuration not stated)	none
COCc1cc(N2CCNC[C@@H]2C)ccc1N1C[C@@H](C)O[C@@H](C)C1	none (no result: JMJD2C inh, PfM18AAP inh, Exocytosis inh, beta cell repl, ALR H2O2 inh)
CC(C(=O)N(C)C1CCS(=O)(=O)C1)N1C(=O)/C(=C/c2ccco2)SC1=S (configuration not stated)	PfM18AAP inh 31
N#CCC(=O)Nc1sc2c(c1C(N)=O)CCCC2	ALR H2O2 inh 90
COc1ccc(OC)c(C2CC(=O)N3CN(c4cccc(Cl)c4C)CSC3=C2C#N)c1 (configuration not stated)	PfM18AAP inh 38
CCCC[C@@H]1C(=O)N2N=Cc3cc(C)c(C)cc3[C@H]2N2N=Cc3cc(C)c(C)cc3[C@@H]12	none (no result: JMJD2C inh, PfM18AAP inh, Exocytosis inh, beta cell repl, ALR H2O2 inh)
Nc1ccc(Oc2ccc(Br)cc2)cc1	none
CCOC(=O)N1CCN(CC(O)c2ccc3c(c2)CCN3)CC1 (configuration not stated)	JMJD2C inh inconclusive, ALR H2O2 inh 82.4
COc1ccc(N2C(=O)CS(=O)C(c3ccccc3)C2=O)cc1 (configuration not stated)	ALR H2O2 inh 98
CCn1c(-c2csc3ccccc23)n[nH]c1=S	none
CCOC(=O)N1CCC(NC(=O)CSCc2nc(-c3cccc(OC)c3)oc2C)CC1	ALR H2O2 inh 99.2
Cc1cc(C(F)(F)F)nn1Cc1n[nH]c(=S)n1Cc1ccccc1	ALR H2O2 inh 82
COc1ccc(OC)c(C(C(=O)NC2CCCCC2)N(C(=O)c2snc(C(N)=O)c2N)c2ccccc2OC)c1 (configuration not stated)	none (no result: ALR H2O2 inh)
CC(C)[C@@H](C(=O)N[C@@H](CCc1ccc(O)cc1)C(=O)O)N(C)C(=O)[C@H](CO)NC(=O)[C@@H](O)[C@H](N)CCCCCCCCl	none (no result: JMJD2C inh, PfM18AAP inh, beta cell repl, ALR H2O2 inh)
Cc1ccc(NC2CCCN(C(=O)C3CCCCC3)C2)cc1C (configuration not stated)	ALR H2O2 inh 98.9
O=C(N[C@@H](Cc1cccnc1)C(=O)N1CCC[C@H]1C(=O)NCCc1ccccc1Cl)c1ccco1	none (no result: JMJD2C inh, PfM18AAP inh, Exocytosis inh, beta cell repl, ALR H2O2 inh)
S=c1nc(-c2ccccc2Cl)n(Cc2cccnc2)c2c1CCCC2	ALR H2O2 inh 99
Nc1[nH]c(C(=O)c2ccccc2)c(-c2ccccn2)c1C(=O)c1c[nH]c2ccc(F)cc12	none (no result: JMJD2C inh, PfM18AAP inh, Exocytosis inh, beta cell repl, ALR H2O2 inh)
CCC(CC)C1C(C#N)=C(N)SC(N)=C1C#N	PfM18AAP inh 31.0 (no result: ALR H2O2 inh)
COc1ccc(NCc2nnc(SCC(=O)Nc3ccccc3)n2C)cc1	ALR H2O2 inh 94
Cc1cc(NC(=O)c2ccc(S(=O)(=O)Nc3ccccc3)cc2)no1	ALR H2O2 inh 98.3
CCOC(=O)CSc1nc(N2CCOCC2)c2c(c1C#N)CC(C)(C)N(C)C2	ALR H2O2 inh 100
Cc1ccc(C(=O)NC(=S)NNS(=O)(=O)c2ccccc2)cc1	ALR H2O2 inh 98
CC1(c2nnnn2Cc2ccccc2)CCCC(=O)N1Cc1cccs1 (configuration not stated)	none (no result: JMJD2C inh, PfM18AAP inh, Exocytosis inh, beta cell repl, ALR H2O2 inh)
Clc1ccc2nc(N3CCCCC3)[nH]c2c1	ALR H2O2 inh 98
COC(=O)[C@H](CC(C)C)N(Cc1cn(CC2CCCCC2)nn1)S(=O)(=O)c1ccccc1Br	none (no result: JMJD2C inh, PfM18AAP inh, Exocytosis inh, beta cell repl, ALR H2O2 inh)
CCCC(=O)OC12CCCN(C1)/C(=C/c1ccc(OC)cc1)C2 (configuration not stated)	none (no result: JMJD2C inh, PfM18AAP inh, Exocytosis inh, beta cell repl, ALR H2O2 inh)
O=C(CN1CCN(Cc2ccccc2)CC1)N/N=C\c1c2ccccc2cc2ccccc12	none (no result: JMJD2C inh, PfM18AAP inh, Exocytosis inh, beta cell repl, ALR H2O2 inh)
CCN1/C(=C/c2ccc3cc(C)ccc3[n+]2C)Sc2ccc3sccc3c21	Exocytosis inh 62 (no result: JMJD2C inh, beta cell repl, ALR H2O2 inh)
CCOC(=O)/C(=N\Nc1cccc(C(F)(F)F)c1)N(CCOC)CCOC	ALR H2O2 inh 97
COc1ccc(CCn2nc(C)c([N+](=O)[O-])c2C)cc1	none
COCCn1c(SCC(=O)Nc2cccc(C)c2)nnc1C(C)C	none (no result: ALR H2O2 inh)
Cc1cc(C)cc(NC(=O)OC2CC3CC2[C@H]2CCCCN2[C@H]3Cc2ccccc2)c1 (some centres not stated)	none (no result: JMJD2C inh, PfM18AAP inh, Exocytosis inh, beta cell repl, ALR H2O2 inh)
O=C(CCc1ccccc1)N[C@H]1[C@H](O)CCC[C@]12C(=O)N(Cc1ccccc1)c1ccccc12	none (no result: JMJD2C inh, PfM18AAP inh, Exocytosis inh, beta cell repl, ALR H2O2 inh)
CSc1nc(/C=C2\C=Nc3ccccc32)c(O)n1C	ALR H2O2 inh 85.4
Cc1ccc(/C=[N+](\[O-])c2ccc(N(C)C)cc2)c2nsnc12	PfM18AAP inh 30.7 (no result: ALR H2O2 inh)
CCN(CC)C(=O)CSC1=N/C(=C/c2ccco2)C(=O)N1c1ccc(OC)c(Cl)c1	ALR H2O2 inh 98
O=C(Nc1ccc(F)cc1)OCCCN1C(=O)CCC12CCCCC2	none (no result: JMJD2C inh, PfM18AAP inh, Exocytosis inh, beta cell repl, ALR H2O2 inh)
COc1ccccc1N1CCN(C(=O)CCC(=O)N2CCN(c3ccccc3OC)CC2)CC1	ALR H2O2 inh inconclusive
CC(=O)n1c2ccccc2c2nc(NC(C)C)sc21	ALR H2O2 inh 99
O=C(Nc1ccccc1N1CCOCC1)c1cccc(F)c1	ALR H2O2 inh 96.3
Cn1c(-c2ccc3nc(N)sc3c2)nc2cc(N)ccc21	ALR H2O2 inh 98.5
Cc1cccc(-c2cnn(-c3cccc([N+](=O)[O-])c3)c2N)c1	ALR H2O2 inh 92
CC(C)C(C(=O)O)N1C(=O)/C(=C/C=C/c2ccco2)SC1=S (configuration not stated)	ALR H2O2 inh 99 (no result: SMARCA2 act)
OCC[C@H]1C[C@@H](O)[C@H](O)[C@]2(CCCc3ccccc3O2)O1	none (no result: PfM18AAP inh)
CN(C)c1ccc2c(c1)OC(N)=C(C#N)C2c1cccc(F)c1 (configuration not stated)	PfM18AAP inh 30 (no result: SMARCA2 act)
COC(=O)c1ccc(C2C(C#N)=C(N)Oc3cc(O)ccc32)cc1 (configuration not stated)	none
Oc1[nH]c2ccccc2c1C=NCC1CCCO1 (configuration not stated)	ALR H2O2 inh 98
CN1CCN(CC(=O)N2CCn3c4c(c5cc(C6CCCCC6)ccc53)CCCC42)CC1 (configuration not stated)	Exocytosis inh 77 (no result: SMARCA2 act)
COc1ccc(-c2cc(-c3nnc(SCc4cccc5ccccc45)n3N)[nH]n2)cc1	none (no result: JMJD2C inh, PfM18AAP inh, Exocytosis inh, beta cell repl, ALR H2O2 inh)
CCOc1ccc(NC(=O)CCN2CCN(c3ccccc3)CC2)cc1	none
CC1(C)Cc2c(sc3ncnc(NN)c23)CO1	PfM18AAP inh 30
COc1ccc2o/c(=N\O)c(C(=O)Nc3ccccc3OC)cc2c1	Exocytosis inh 63.5
CS(=O)(=O)Nc1ccc(-c2n[nH]c(=S)n2-c2ccccc2)cc1	PfM18AAP inh 31, ALR H2O2 inh 97
COC(=O)[C@]12C[C@H](CC(=O)NCc3cccs3)C(=O)N(CCC3=CCCCC3)C1=C[C@H](C(C)(C)C)O[C@@H]2C	none (no result: JMJD2C inh, PfM18AAP inh, Exocytosis inh, beta cell repl, ALR H2O2 inh)
Nc1nc(-c2ccc(-c3ccccc3)cc2)cs1	ALR H2O2 inh 99
